Results on six molecules are retold here after PubChem BioAssay.

The test system of assay [1] is Human papillomavirus type 1a protein E7 (residues 44-93). Kind of assay: small molecules binding HPV E7 44-93 – biochemical, small-molecule microarray, residues 44-93, 635 nm fluorescence, primary screen (AID 1108).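 Note: E7 fragment applied at 1 µg/mL in TBST for 1 h at 4 C; score combines spot fluorescence with its signal to noise ratio.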 The note with it: fluorescence 635 nm, higher = more signal.
Assay [2] is described as follows: hepatitis C replication reporter changes, two-sided – Huh7 cells, luciferase reporter, HCV replication inhibitor project, primary screen (AID 1109).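 Note: huh7 hepatoma cells harbouring a luciferase neomycin HCV replicon reporter; luciferase luminescence as measure of HCV replicon replication; test concentration not given here.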 The conditions noted are these: Huh7 HCV replicon luciferase reporter, 48 h; higher = more signal.
For assay [3], the target named is Left-right determination factor 2 (Homo sapiens) (UniProt O00292). Kind of assay: small molecules binding LEFTY2 protein – biochemical, small-molecule microarray, 635 nm fluorescence scan, primary screen (AID 1110). The conditions noted are these: higher = more signal.
Sequence of Left-right determination factor 2 (Homo sapiens) (O00292 whole entry, looked up): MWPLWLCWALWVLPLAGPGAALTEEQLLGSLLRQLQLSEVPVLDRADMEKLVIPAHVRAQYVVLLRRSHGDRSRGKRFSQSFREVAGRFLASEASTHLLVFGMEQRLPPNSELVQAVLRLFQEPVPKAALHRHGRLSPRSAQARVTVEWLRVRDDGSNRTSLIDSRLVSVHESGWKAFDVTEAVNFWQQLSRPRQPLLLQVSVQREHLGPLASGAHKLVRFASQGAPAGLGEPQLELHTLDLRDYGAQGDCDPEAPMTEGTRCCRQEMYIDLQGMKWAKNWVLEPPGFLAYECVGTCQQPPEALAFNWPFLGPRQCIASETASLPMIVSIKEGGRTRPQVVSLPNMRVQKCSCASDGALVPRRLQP
Assay [4] concerns the target Calmodulin-1 (Homo sapiens) (UniProt P0DP23). Nature of the assay: small molecules binding calmodulin-1 with EGTA – biochemical, small-molecule microarray, Cy5-labelled CALM1, profiling panel (AID 1111).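 Note: labelled calmodulin applied in Tris saline Tween buffer holding calcium plus EGTA and DTT.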 The conditions noted are these: Cy5-CALM1 binding fluorescence, higher = more signal.
Assay [5] shares this target. Kind of assay: small molecules binding Ca-loaded calmodulin-1 – biochemical, small-molecule microarray, Cy5-labelled CALM1, plus calcium, artefact control for SMM control-protein annotation, profiling panel (AID 1112).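 Note: score merges spot fluorescence with signal to noise from triplicate slides.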 The conditions noted are these: Cy5-CALM1 binding fluorescence, higher = more signal.
A short description of assay [6]: probe aWnt5a binding to arrayed compounds – biochemical, biotinylated probe, 635/667 nm fluorescence, primary screen (AID 1113).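 Note: score merges 667 nm fluorescence intensity with signal-to-noise per printed feature.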 The note with it: small-molecule microarray, higher = more signal.
The nature of assay [7]: probe aShh binding to arrayed compounds – biochemical, biotinylated probe, 635/667 nm fluorescence, primary screen (AID 1114).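 Note: probe is biotin-labelled aShh protein from a stem cell growth factor screen; measures binding of labelled protein to compounds printed on the slide; score merges feature fluorescence at 667 nm with signal-to-noise.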 The note with it: small-molecule microarray, higher = more signal.
A short description of assay [8]: probe aNog binding to arrayed compounds – biochemical, biotinylated probe, 635/667 nm fluorescence, primary screen (AID 1115).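 Note: probe is biotinylated aNog protein used at 0.15 µg/mL for 1 h at 4 C; z-score combines 667 nm fluorescence of each spot with its signal to noise.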 The note with it: small-molecule microarray, higher = more signal.
In assay [9] the target is Torsin-1A-interacting protein 1 (Homo sapiens) (UniProt Q5JTV8). Kind of assay: compound microarray binding of lysate hLAP1 – cell lysate, small-molecule microarray, COS7 lysate, 635/667 nm fluorescence, primary screen (AID 1116). The note with it: 635 nm fluorescence, higher = more signal.
Sequence of Torsin-1A-interacting protein 1 (Homo sapiens) (Q5JTV8 whole entry, looked up): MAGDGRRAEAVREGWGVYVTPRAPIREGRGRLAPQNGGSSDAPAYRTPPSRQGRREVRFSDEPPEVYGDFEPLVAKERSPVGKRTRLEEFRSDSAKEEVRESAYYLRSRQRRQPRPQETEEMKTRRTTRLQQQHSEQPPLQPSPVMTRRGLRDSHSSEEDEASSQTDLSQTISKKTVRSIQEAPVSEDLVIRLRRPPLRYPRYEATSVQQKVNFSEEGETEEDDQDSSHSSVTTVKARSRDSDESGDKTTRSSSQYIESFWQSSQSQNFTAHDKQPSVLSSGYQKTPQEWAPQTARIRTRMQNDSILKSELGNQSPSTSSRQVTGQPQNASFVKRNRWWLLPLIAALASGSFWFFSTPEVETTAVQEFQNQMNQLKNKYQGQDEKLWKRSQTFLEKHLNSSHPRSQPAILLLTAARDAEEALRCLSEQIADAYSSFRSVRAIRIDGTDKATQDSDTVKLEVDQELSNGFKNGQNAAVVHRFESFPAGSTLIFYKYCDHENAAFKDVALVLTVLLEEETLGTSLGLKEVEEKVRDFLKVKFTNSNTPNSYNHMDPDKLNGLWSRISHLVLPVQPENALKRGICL
Assay [10] concerns the target Alpha-bungarotoxin (Bungarus multicinctus) (UniProt P60615). Nature of the assay: compounds binding labelled alpha-BTX control protein – biochemical, small-molecule microarray, Alexa647 label, 635/667 nm fluorescence, artefact control for SMM control protein annotation, profiling panel (AID 1117). The conditions noted are these: alpha-BTX-A647 binding fluorescence, higher = more signal.

The target of another assay is Albumin (Bos taurus) (UniProt P02769). Kind of assay: compounds binding labelled BSA control protein – biochemical, small-molecule microarray, Alexa647 label, 635/667 nm fluorescence, artefact control for SMM control protein annotation, profiling panel (AID 1118).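 Note: score merges 667 nm emission intensity and signal-to-noise per printed compound spot.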 The conditions noted are these: BSA-A647 binding, fluorescence 635 nm, higher = more signal.
Sequence of Albumin (Bos taurus) (P02769 whole entry, looked up): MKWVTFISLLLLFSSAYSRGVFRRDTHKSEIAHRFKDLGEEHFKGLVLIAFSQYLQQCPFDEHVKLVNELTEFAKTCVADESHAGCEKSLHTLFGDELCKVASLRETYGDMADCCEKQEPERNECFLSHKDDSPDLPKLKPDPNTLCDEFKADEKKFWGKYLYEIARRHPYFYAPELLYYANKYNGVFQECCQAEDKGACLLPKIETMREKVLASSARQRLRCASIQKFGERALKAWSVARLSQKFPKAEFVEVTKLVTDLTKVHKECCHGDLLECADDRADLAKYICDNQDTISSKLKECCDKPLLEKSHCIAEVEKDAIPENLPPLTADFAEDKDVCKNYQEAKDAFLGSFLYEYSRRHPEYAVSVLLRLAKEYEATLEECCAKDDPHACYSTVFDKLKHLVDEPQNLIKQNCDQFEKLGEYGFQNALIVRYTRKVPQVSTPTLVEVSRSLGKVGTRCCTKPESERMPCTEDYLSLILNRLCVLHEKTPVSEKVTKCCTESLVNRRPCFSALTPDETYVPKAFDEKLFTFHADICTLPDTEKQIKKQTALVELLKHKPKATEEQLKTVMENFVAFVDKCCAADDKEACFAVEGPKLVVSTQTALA
A short description of assay [11]: probe aXIP binding to arrayed compounds – biochemical, NeuroSMM set, 635/667 nm fluorescence, primary screen (AID 1119).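 Note: probe is the protein aXip251-270 applied at 1 µg/mL to compound-printed slides; binding of probe to printed compounds measured as 667 nm fluorescence plus signal to noise.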 The conditions noted are these: small-molecule microarray, higher = more signal, called active from +8 up or from −8 down.
The nature of assay [12]: probe aNOTCH3 binding on compound microarray – biochemical, small-molecule microarray, 635/667 nm fluorescence, primary screen (AID 1120).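 Note: probe is a biotin-tagged antibody raised against NOTCH3 rather than NOTCH3 protein; score merges spot fluorescence near 667 nm with spot signal to noise.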 The conditions noted are these: higher = more signal.
Assay [13] in a line: probe aNOTCH2 binding on compound microarray – biochemical, small-molecule microarray, 635/667 nm fluorescence, primary screen (AID 1121).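 Note: score merges feature fluorescence read at 667 nm with its signal to noise.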 The conditions noted are these: higher = more signal.
In assay [14] the target is Carbonic anhydrase 2 (Homo sapiens) (UniProt P00918). Kind of assay: compounds binding carbonic anhydrase 2 – biochemical, small-molecule microarray, Alexa647-labelled CAII, profiling panel (AID 1122). The conditions noted are these: CAII-A647 binding fluorescence, higher = more signal.
Assay [15] can be described thus: COS7 lysate on small-molecule microarray, probe aHis, 635 nm (AID 1123).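 Note: z-score combines 667nm fluorescence intensity with signal-to-noise per printed compound spot.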 The note with it: COS7 cell lysate, fluorescence, higher = more signal.
A short description of assay [16]: probe aLAP1 signal on lysate-treated microarray – cell lysate, small-molecule microarray, COS7 lysate, primary screen (AID 1124).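 Note: lysate comes from COS7 cells expressing LAP1 and is applied at 0.3 µg/mL; score merges spot fluorescence near 667 nm with signal-to-noise over triplicate slides.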 The note with it: probe aLAP1, fluorescence, higher = more signal.
A further assay concerns Sam68 (KHDRBS1). Nature of the assay: compounds binding KHDRBS1 protein – biochemical, small-molecule microarray, 635 nm fluorescence, primary screen (AID 1125).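 Note: score merges 667 nm channel intensity with signal to noise over triplicate slides.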 The note with it: higher = more signal.
Assay [17] has as its system Chordin-like protein 2 (CHRDL2). Kind of assay: compounds binding chordin-like 2 – biochemical, small-molecule microarray, 635 nm fluorescence, primary screen (AID 1126).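 Note: printed compound slides probed with Chrdl2 protein at 4 µg/mL for 1 h at 4 C; score merges 667 nm emission intensity with signal to noise over three replicate slides.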 The conditions noted are these: fluorescence 635 nm, higher = more signal.
For assay [18], the target named is Concanavalin-A (Canavalia ensiformis) (UniProt P02866). Kind of assay: compounds binding concanavalin A lectin – biochemical, small-molecule microarray, Alexa647 label, 635 nm, artefact control for SMM control protein annotation, primary screen (AID 1127).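 Note: z combines 667 nm emission intensity with signal-to-noise across three replicate slides.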 The conditions noted are these: ConA-A647 binding fluorescence, higher = more signal.
Sequence of Concanavalin-A (Canavalia ensiformis) (P02866 whole entry, looked up): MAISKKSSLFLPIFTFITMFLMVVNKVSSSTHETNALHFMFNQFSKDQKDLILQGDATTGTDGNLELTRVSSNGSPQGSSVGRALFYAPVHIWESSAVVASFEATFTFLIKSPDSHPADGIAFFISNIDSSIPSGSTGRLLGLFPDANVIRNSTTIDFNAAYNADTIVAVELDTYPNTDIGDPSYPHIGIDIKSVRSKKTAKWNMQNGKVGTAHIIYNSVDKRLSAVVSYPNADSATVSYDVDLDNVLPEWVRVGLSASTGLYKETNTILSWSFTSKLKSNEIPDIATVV

Active and inactive are the calls of the source.

Sequence of Alpha-bungarotoxin (Bungarus multicinctus) (P60615 whole entry, looked up): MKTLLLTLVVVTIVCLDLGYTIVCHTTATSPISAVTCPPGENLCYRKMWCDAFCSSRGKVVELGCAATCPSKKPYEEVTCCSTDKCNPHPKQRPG

Regarding `CC1(C)[C@@H]2CC(C(O)C3C=CC4C(=O)N(c5ccccc5)C(=O)C4N3Nc3ccccc3)=C[C@H]1C2` (stereo not given in full), the composite z-score in assay [1] was 0.455; in [3], -0.158; in assay [4], 0.718; in [5], -0.374; in assay [6], 0.0044; in [7], 0.241. Besides, the composite z-score in assay [8] was -0.43; in assay [9], 0.873; in assay [10] it was 0.577; in the assay with Albumin (Bos taurus), 0.566; in assay [12] it was -0.0144; in assay [13], 0.0127. The composite z-score was found to be 0.408 in [14]; 1.61 in assay [15]; 0.322 in assay [16]; 0.031 in the assay on Sam68 (KHDRBS1); 0.684 in assay [17]; 0.566 in assay [18]. This molecule also displayed a z-score in assay [2] of -0.595. In addition, in [11], the composite Z-score is -0.212 (inactive).
For the molecule `O=C(O)[C@@]1(CCS(=O)(=O)c2ccccc2)COC(c2ccc(OCCCO)cc2)=N1`, the composite z-score in assay [1] is 0.182; in assay [3], -0.691; in assay [4] it was -0.0602; in [5], 0.24; in assay [6] it was -0.129; in [7], 0.0062. Moreover, the composite z-score in assay [8] was -0.463; in assay [9] it was 2.98; in assay [10], 0.451; with Albumin (Bos taurus) it was -0.344; in [12] it was -0.15; in [13], -0.108. Further, the composite z-score in assay [14] is 0.815; in [15], 1.63; in assay [16], 0.0237; in the assay on Sam68 (KHDRBS1), -0.39; in [17], -0.724; in assay [18], -0.0647. Further, in [2], the z-score is -0.615. Also, in [11], the composite Z-score was 0.714 (inactive).
As to `CN1C(=O)C2C=CC(C(O)C3CC=CCC3)N(NC(=O)OC(C)(C)C)C2C1=O` (stereo not given), the composite z-score in assay [1] is 0.696; in assay [3] it was 0.46; in assay [4], 2.3; in assay [5], 0.785; in assay [6] it was -0.0539; in [7] it was -0.195. Also, the composite z-score was 0.55 in assay [8]; 1.84 in assay [9]; 1.3 in assay [10]; 1.03 in the assay with Albumin (Bos taurus); 0.178 in assay [12]; -0.121 in assay [13]. For the same molecule, the composite z-score stood at 0.713 in assay [14]; 3.19 in assay [15]; 0.532 in [16]; 1.32 with Sam68 (KHDRBS1); 0.547 in [17]; 0.627 in [18]. Besides, the z-score in assay [2] is -0.0017. For the same molecule, the composite Z-score in assay [11] is 3.41 (inactive).
Consider `COCCOC(=O)N1C(=O)[C@@]2(c3ccccc31)[C@H](c1ccccc1OCCO)N1[C@H](c3ccccc3)[C@H](c3ccccc3)OC(=O)[C@H]1[C@@H]2C(=O)Nc1nc2ccccc2s1`, for which the composite z-score in assay [1] is 0.484; in [3], 0.531; in assay [4], 1.24; in assay [5] it was 0.375; in assay [6], 0.0095; in assay [7], -0.188. In addition, the composite z-score is 0.326 in [8]; 0.988 in assay [9]; 1.74 in assay [10]; 0.665 with Albumin (Bos taurus); 0.133 in [12]; -0.089 in assay [13]. The composite z-score in assay [14] was determined as 0.481; in [15] it was 1.52; in [16] it was 1.69; in the assay with Sam68 (KHDRBS1), 1.31; in assay [17], 0.651; in assay [18] it was 1.18. In assay [2], this molecule returned a z-score of -2.52. Further, the composite Z-score in assay [11] is 0.746 (inactive).
Take `CCCC[C@@H]1C[C@H]1[C@@H](NC(=O)c1ccco1)c1ccc(C(=O)OC)cc1`: the composite z-score in assay [1] is 0.0703; in [3] it was -0.423; in assay [4] it was 0.0927; in [5] it was 0.555; in [6], -0.027; in assay [7], -0.217. Besides, the composite z-score in assay [8] is -0.261; in assay [9] it was -0.392; in [10], -0.335; in the assay with Albumin (Bos taurus), 0.623; in [12] it was -0.0967; in assay [13], -0.11. Also, the composite z-score is 0.39 in assay [14]; 0.792 in assay [15]; 0.187 in assay [16]; 0.0166 in the assay with Sam68 (KHDRBS1); 0.0374 in [17]; -0.112 in assay [18]. In addition, the z-score in assay [2] was -1.07. Also, in assay [11], the composite Z-score was 0.224 (inactive).
For `Cc1ccc(S[C@]2(C(=O)NCCN3CCOCC3)CC(=O)N(Cc3ccccc3Cl)[C@@H]2c2ccc(CO)cc2)cc1`, the composite z-score was 1.02 in assay [1]; -0.989 in assay [3]; -0.343 in assay [4]; 0.148 in [5]; -0.12 in assay [6]; -0.0035 in [7]. The composite z-score in assay [8] was -0.339; in assay [9], 0.733; in assay [10] it was -0.146; in the assay with Albumin (Bos taurus), 0.429; in assay [12] it was -0.0362; in assay [13], -0.133. The composite z-score is 0.686 in [14]; 0.776 in assay [15]; 0.0897 in assay [16]; -0.541 in the assay with Sam68 (KHDRBS1); -1.2 in [17]; -0.199 in assay [18]. In [2], this molecule gave a z-score of -0.815. The composite Z-score in [11] was -0.0407 (inactive).
